High-throughput results as filed in PubChem.
Only some compounds are listed: those with a hit (about 2.2% of all), similar ones and a draw of the others.
Efflux pump mplx: inhibitors of Candida antifungal efflux pumps expressed in yeast; S. cerevisiae Candida pump triplex, Nile Red efflux; actives 0.44% (n = 330,000); inhibition, % at 10 µM; AID 485275;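 active = plate passing quality check with inhibition over a set limit, or well fluorescence over plate mean plus 4 SD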;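 also: Nile Red retained in pooled yeast measured as flow cytometry median fluorescence; 0% = buffer negative control and 100% = Enniatin B positive control; higher means more Nile Red kept so more efflux inhibition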
HGIII-sPLA2 inh: Blocks human group III sPLA2 activity. Q9NZ20. QFRET BODIPY PC-A2 liposome hydrolysis, fluorescence. inhibition, % at 12.2 µM. actives 0.56% (n = 370,000). AID 743126;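 active = inhibition above mean plus 3 SD of compounds lying within the high and low control bounds, cut at about 19% in these data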;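 also: 0% = median of test compound wells and 100% = no enzyme DMSO wells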
Target sequence (Q9NZ20 whole entry, looked up): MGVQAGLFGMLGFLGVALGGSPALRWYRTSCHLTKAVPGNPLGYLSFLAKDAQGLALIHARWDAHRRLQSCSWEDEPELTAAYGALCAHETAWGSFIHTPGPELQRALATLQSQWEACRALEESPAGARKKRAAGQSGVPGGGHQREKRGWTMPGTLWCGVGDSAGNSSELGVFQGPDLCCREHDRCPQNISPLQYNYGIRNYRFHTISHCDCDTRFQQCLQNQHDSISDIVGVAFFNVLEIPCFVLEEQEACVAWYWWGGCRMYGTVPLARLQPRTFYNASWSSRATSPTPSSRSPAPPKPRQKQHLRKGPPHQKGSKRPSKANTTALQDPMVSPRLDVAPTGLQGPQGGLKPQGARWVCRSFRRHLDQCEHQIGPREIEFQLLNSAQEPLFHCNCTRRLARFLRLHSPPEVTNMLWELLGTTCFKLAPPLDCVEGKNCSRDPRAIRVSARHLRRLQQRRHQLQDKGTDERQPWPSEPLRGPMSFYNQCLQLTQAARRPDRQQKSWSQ
Mot1-301 SUMO: blocks SUMOylation pathway, rescuing yeast Mot1-301 growth; S. cerevisiae Mot1-301 growth rescue, ATP luminescence, 38.5C; percent above DMSO median, 100 means doubled; growth rescue, % at 18.8 µM; actives 1% (n = 320,000);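 active = every valid replicate shows activation above 250% relative to neutral control wells; inactive = the rest, any valid replicate at or below 250%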;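 also: OY570 slx delta 5 strain wells were the positive control but not used for scaling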
SKN-1 block: C. elegans SKN-1 inhibition. actives 0.49% (n = 360,000). inhibition, % at 21.8 µM. AID 624304. C. elegans VP596 Pgst-4::GFP/RFP ratio, acrylamide-induced, 24 h;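 active = interference check ratio from 0.5 to 1.5 plus GFP to RFP signal ratio inhibition reaching or exceeding a fixed threshold, cut at about 30% in these data, passing the limit was not always enough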
Mot1 SUMO dose: SUMO pathway inhibitors in yeast Mot1-301 growth; growth activity, percent, % at 42 µM; 2,300 tested, under 10 active; shares compounds with Mot1-301 SUMO; S. cerevisiae Mot1-301 galactose growth, ATP luminescence, 24 h; -100 = growth of slx-deleted rescue strain;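 active = Signal drops as the depositor expects, and the fitted half-maximal dose is no more than ten times the top valid tested dose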;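 also: more negative values mean stronger growth rescue toward the control strain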
Starred values were filed as active, the others as inactive; . = not tested or not shown; + = active, no number.

SMILES	Efflux pump mplx	HGIII-sPLA2 inh	Mot1-301 SUMO	SKN-1 block	Mot1 SUMO dose
N#CCSc1nc2c(cc1C#N)CCCCCC2	0	-14	145	18	.
C[C@H](CO)N1C[C@H](C)[C@@H](CN(C)C(=O)Nc2ccc3c(c2)OCO3)Oc2c(NC(=O)Nc3ccccc3)cccc2C1=O	0	-12	-7	14	.
Cc1ccc(Cn2c(=O)n(CCC(=O)NCc3ccc4c(c3)OCO4)c(=O)c3ccccc32)cc1	0	-2	1	-14	.
CN(C(=O)c1ccc(-c2nn(C)c(=O)c3ccccc23)cc1)C1CCCCC1	0	1	736*	8	0
O=C(Nc1nc2ccccc2s1)c1cccc(S(=O)(=O)N2CCc3ccccc32)c1	0	-7	+	7	0
c1ccc2c(C[C@@H]3CNCCN3CCCCC3CCCCC3)cccc2c1	0	6	402*	4	-3
Fc1ccccc1-n1cc(-c2ccccc2)[nH]c1=S	0	14	450*	5	0
Cc1nc2ccccc2n(CC(=O)Nc2cc(Cl)cc(Cl)c2)c1=O	0	-6	+	14	1
O=C(N/C(=C\c1ccc2c(c1)OCO2)C(=O)N1CCOCC1)c1cccs1	0	0	-1	-9	.
O=C1/C(=C\c2cccc([N+](=O)[O-])c2O)SC(=S)N1Cc1ccccc1	1	6	0	15	.
O=C1C2CC=C(Cl)CC2C(=O)N1c1ncn[nH]1 (centres undefined)	0	-2	570*	-8	0
O=C(COC(=O)c1ccc(S(=O)(=O)Nc2ccccc2)cc1)NCCN1C(=O)CSC1=O	0	-14	-3	-6	.
O=C(O)c1ccc(S(=O)(=O)N2CCN(c3ccccn3)CC2)cc1	0	-4	763*	24	0
Cc1cccc(/C=N/NC(=O)Cc2cccs2)c1	0	-4	908*	10	0
CC1(OC(=O)CCc2ccccc2)C(=O)C=C2C=C(c3ccc(C#N)cc3)N(C3CCCC3)C=C2C1=O (centres undefined)	0	-1	645*	2	0
C[C@@H]1OC(C2CCCCC2)N(C)[C@H]2C[C@H]3c4[nH]c5c(-c6ccc7c(c6)OCO7)cccc5c4CCN3C[C@@H]12 (some centres undefined)	.	1	.	.	.
C/C=C(\C)C(=O)OC1[C@H](OC(C)=O)C2(CO)C(CC1(C)C)C1=CCC3C4(C)CCC(O[C@@H]5O[C@H](C(=O)O)[C@@H](O[C@@H]6O[C@H](CO)[C@@H](O)[C@H](O)[C@H]6O)[C@H](O)[C@H]5O[C@H]5O[C@H](CO)[C@@H](O)[C@H](O)[C@H]5O)[C@](C)(CO)C4CCC3(C)[C@]1(C)C[C@H]2O (some centres undefined)	.	.	.	7	.
S=C(c1ccccc1)N1CCN(c2ccccc2)CC1	.	3	.	-5	.
COc1ccc(OC(=O)c2ccc(Cl)cc2)c(C(C)=O)c1	0	0	408*	-10	0
Cc1ccc(C(C(=O)NCC2CCCO2)N(Cc2ccccc2F)C(=O)Cn2nnc(-c3cccs3)n2)cc1 (centres undefined)	0	-13	371*	24	0
Cc1c(NC(=O)c2ccc(N(C)S(C)(=O)=O)cc2)c(=O)n(-c2ccccc2)n1C	0	0	+	7	1
Oc1c(N=NC(=S)Nc2ccccc2F)c2ccccc2n1Cc1ccccc1Cl	0	4	-16	11	.
O=C(Nc1ccccc1)C1C2CCCCC21 (centres undefined)	0	-4	11	5	.
COc1ccc(CCC(=O)Nc2ccc3c(c2)OCCO3)cc1	0	-2	-3	14	.
COc1ccc(/C(N)=N/OC(=O)c2ccc(Br)o2)cc1	0	5	-3	8	.
SMILES	Efflux pump mplx	HGIII-sPLA2 inh	Mot1-301 SUMO	SKN-1 block	Mot1 SUMO dose
CN(C)c1ccc(CN(Cc2ccco2)C(=O)c2ccco2)cc1	0	10	366*	2	0
CCN(c1ccccc1)S(=O)(=O)c1ccc(Cl)c(NC(=O)CN(C)Cc2cccc(F)c2)c1	.	2	.	6	.
O=C(OCc1cn([C@H]2C[C@H](c3ccc(Cl)cc3)N(C(=O)c3cccs3)C[C@@H]2O)nn1)c1ccccc1	.	6	.	4	.
Cc1nc2ccc(S(=O)(=O)NC(CC(C)C)C(=O)O)cc2s1 (centres undefined)	0	8	+	3	0
COc1ccccc1-c1ccc2c(c1)[C@@H]1C[C@H]3[C@@H](CN1CC2)[C@H](C)ON3C	.	1	.	.	.
COc1ccc(/C=C/C(=O)N2CCC(C(N)=O)CC2)cc1S(=O)(=O)N1CCOCC1	0	1	714*	-4	-1
CC1(C)Oc2ccc3ccc(=O)oc3c2C(/C=N/O)C1=O (centres undefined)	0	-3	4	4	.
Cc1cc(C(=O)N/N=C/c2cccc3ccccc23)c(C)o1	0	-19	194	10	.
O=Nc1c(-c2cccc([N+](=O)[O-])c2)nc2ncccn12	1	-11	556*	6	0
C[C@H]1CCCCO[C@H](CN(C)C(=O)C2CCCCC2)[C@@H](C)CN([C@@H](C)CO)C(=O)c2cc(NC(=O)NC3CCCCC3)ccc2O1	.	-8	.	-4	.
COC1=CC(=O)OC(c2cccc(C(F)(F)F)c2)C1 (centres undefined)	.	5	.	4	.
CC1CCN(CCCCOc2ccc(F)cc2)CC1	0	.	548*	1	0
O=C(NCc1csc(-c2cccs2)n1)Nc1ccc(F)cc1F	0	-3	438*	-8	0
Cc1ccc(C(O)c2ncc(-c3cccc4ccccc34)[nH]2)cc1F (centres undefined)	.	-6	.	4	.
Cc1cc(NC(=O)c2ccccc2F)n(C(C)(C)C)n1	0	7	+	-6	0
CN(C)CCOC(c1ccc(Cl)cc1)c1ccccn1 (centres undefined)	0	-1	974*	3	0
COc1cccc(/C=N/n2cnc3ccccc32)c1OC	0	-6	406*	0	-1
CCOC(=O)Nc1ccc([N+](=O)[O-])cc1OC	0	-4	-5	9	.
Cc1sc2ncn(C(C)C(=O)OC3CCCCC3)c(=O)c2c1C (centres undefined)	0	-6	379*	-7	0
CC(C)NC(=O)OC[C@H]1O[C@H](C#Cc2ccc(C(C)(C)C)cc2)C=C[C@H]1O	.	16	.	.	.
O=C(Nc1nnc(COc2ccc(F)cc2)s1)c1cccs1	0	9	940*	1	-1
O=C1Cc2cc(S(=O)(=O)Nc3ccc(N4CCOCC4)cc3)ccc2N1	0	-11	-23	-22	.
CN(Cc1cccnc1)Cc1cn[nH]c1-c1ccc(-c2ccccc2)cc1	0	-14	791*	9	0
Cc1cccc(/C=N/n2c(-c3ccccc3)n[nH]c2=S)c1O	0	3	-9	19	.
Cc1ccc(-c2csc(NC(=O)CSc3nc(C)cs3)n2)cc1	0	-12	541*	3	0
CCN(CC)c1ccc(/C=C(/C#N)c2nc3ccc(C)cc3[nH]2)c(OC(C)C)c1	1	-79	54	18	.
COc1cc(C(c2c(C)[nH][nH]c2=O)c2c(C)[nH][nH]c2=O)cc(Cl)c1O	0	-10	2	17	.
